Source: PubChem BioAssay
This is a sample that favours compounds with a hit; in the whole collection about 3.5% have one here.
Anthrax LF prot = blocks Bacillus anthracis lethal factor protease. P15917. multiplex microsphere protease cleavage assay, LF. inhibition, % at 10 µM. actives 0.12% (n = 360,000). AID 588501; further: plate controls were buffer without enzyme for full effect and enzyme alone for no effect
BoNT A protease = BoNT A light chain protease inhibition; multiplex microsphere protease substrate cleavage, flow cytometry; inhibition, % at 10 µM; actives 0.17% (n = 360,000); further: plate controls were buffer without enzyme for full effect and enzyme alone for no effect
Autofluor counter = counter-screen for toxin protease inhibitors: compound fluorescence. compound autofluorescence counterscreen, microsphere flow cytometry; stronger effect = higher value. AID 624483. actives 3.1% (n = 360,000). fluorescence intensity (no concentration beside the values); in the data active means fluorescence intensity above about 16000; inconclusive means no clear call, values can overlap the other calls
BoNT F protease = blocks Botulinum neurotoxin F light chain protease; Multiplex microsphere protease cleavage assay, flow cytometry; inhibition, % at 10 µM; AID 588497; actives 0.22% (n = 360,000); in the data active means inhibition above about 35%, passing the limit was not always enough; inconclusive means no clear call, values can overlap the other calls; further: plate controls were buffer without enzyme for full effect and enzyme alone for no effect
Numbers without * were called inactive; ? = inconclusive. Unless noted, no stated cut-off is given here; in the data, active means inhibition above about 30%; inconclusive means no clear call, values can overlap the other calls; inactive means below that.

SMILES | Anthrax LF prot | BoNT A protease | Autofluor counter | BoNT F protease
CCOc1ccc(OCC(=O)OC(C)C(=O)NC2CCCC2)cc1 (stereo not drawn) | 3 | 0 | 3662 | 3
Cc1ccc(NC(=O)NC2CCN(CC(=O)Nc3nccs3)CC2)cc1 | 1 | -1 | 9828 | 0
CS(=O)(=O)Nc1ccc(C(=O)Nc2ccccc2-c2ccccc2)cc1 | -9 | -3 | 3731 | -13
Cc1ccc(N2CC(C(=O)OCC(=O)C(C)(C)C)CC2=O)cc1 (stereo not drawn) | -4 | 0 | 23049* | -2
O=C1NC(Cc2ccccc2)c2nc3ccccc3c(=O)n2-c2cc3ccccc3cc21 (stereo not drawn) | -1 | -1 | 4293 | -3
O=c1oc2ccccc2cc1-c1csc(Cc2nc(-c3ccc(Br)cc3)cs2)n1 | 1 | ? | 16508* | 0
CCc1nc2ccccc2c(C(=O)NCc2ccccc2)c1C | -2 | 2 | 3160 | 27
Cc1cc(C)cc(NC(=O)c2ccc(N3C(=O)C4CCCCC4C3=O)cc2)c1 (stereo not drawn) | 6 | -1 | 6163 | 6
Cc1ccc2nc(SCCC#N)nc(C)c2c1 | 1 | 1 | 4543 | 13
NNc1nc(-c2ccccc2)cc(-c2ccccc2)n1 | -4 | -1 | 4175 | -7
CCCCOC(=O)CSc1n[nH]c(=O)[nH]c1=O | 1 | 0 | 23897* | -2
CCCCn1c(O)c(C(CC)=NCc2cc(OC)cc(OC)c2)c(=O)[nH]c1=O | -2 | 0 | 22230* | 1
Cc1[nH]c(=O)[nH]c1C(=O)CCCCC(=O)OCC(=O)Nc1ccccn1 | -1 | 9 | 4438 | 70*
COCCCN1CN=C(Nc2nc3ccccc3o2)NC1 | -4 | -1 | 4190 | -2
O=C(CC1C(=O)NCCN1C(=O)Nc1ccccc1)Nc1ccc2c(c1)OCO2 (stereo not drawn) | -7 | 0 | 2326 | 1
CN(C)S(=O)(=O)c1ccc(S(=O)(=O)N(Cc2ccco2)Cc2ccccc2Cl)cc1 | 0 | -1 | 10976 | -8
O=C(CSc1ncn[nH]1)Nc1ccc2c(c1)OCCO2 | -4 | -1 | 23582* | -2
CN1CCNC(=O)C1CC(=O)O (stereo not drawn) | 1 | ? | 22031* | 0
COc1ccc(CNC(=O)C2CC(c3cccc(OC)c3)=NO2)cc1 (stereo not drawn) | -9 | 9 | 19613* | 9
COc1ccccc1N(CC1CO1)S(=O)(=O)c1ccc(C)cc1 (stereo not drawn) | 1 | 0 | 5662 | 3
CC(C)CNC(=O)c1ccccc1NC(=O)/C=C/c1cccc([N+](=O)[O-])c1 | -1 | 0 | 2273 | 3
COc1ccc(CCN(C)Cc2c(F)cccc2F)cc1OC | -2 | ? | 23473* | -2
COc1ccc(-n2c(-c3ccco3)n[nH]c2=S)cc1 | -3 | 3 | 22219* | 4
COc1ccc(CNCCNC(=O)c2nonc2N)cc1OC | -9 | 0 | ? | ?
NS(=O)(=O)c1ccc(CCNC(=O)c2cccnc2)cc1 | -4 | -2 | 20577* | -5
SMILES | Anthrax LF prot | BoNT A protease | Autofluor counter | BoNT F protease
CCN1C(=O)/C(=C\N2CCCCCC2)SC1=S | -1 | 0 | 3748 | -4
COc1ccc(CN2CCN(C3CCSCC3)CC2CCO)c(C)c1C (stereo not drawn) | 2 | 1 | 3850 | -2
C[C@@H]1CCCCO[C@H](CN(C)S(=O)(=O)c2cn(C)cn2)[C@@H](C)CN([C@H](C)CO)C(=O)c2cc(NC(=O)c3ccncc3)ccc2O1 | 1 | 0 | 3690 | -2
C=CCn1c(SCC(=O)Nc2cc(NC(C)=O)ccc2OC)nnc1-c1cccnc1 | 6 | 1 | 9289 | -2
N#CCCN(Cc1ccccc1)C(=S)NC(=O)c1ccccc1 | -1 | ? | 21936* | 2
N#CCC1(O)C(=O)N(Cc2ccccc2)c2ccccc21 (stereo not drawn) | -10 | 0 | 5589 | -5
O=C(Nc1ccc2c(c1)nc1n2CCSC1)c1ccccc1 | 5 | 0 | 21018* | 0
CCOC(=O)c1c(-c2ccccc2)csc1NC(=O)c1ccc(N2C(=O)CCC2=O)cc1 | 1 | 1 | 22792* | 1
COc1cccc(C(NC(C)=O)c2nc(-c3ccccc3C)cs2)c1 (stereo not drawn) | 3 | 0 | 3369 | 1
COc1ccc2[nH]c(=O)c(CN(CCc3ccccc3)C(C)=O)cc2c1 | 0 | 2 | 22156* | 3
CC1(C)CC(=O)C=C(Nc2ccccn2)C1 | -1 | ? | 21302* | 0
COCCn1c(SCC(=O)Nc2sc(C)c(C)c2C#N)nnc1-c1ccc(OC)cc1 | -2 | -1 | 22774* | 1
COc1ccc(Nc2nc(C(=O)NCCCN3CCOCC3)cs2)cc1 | 0 | -1 | 16850* | -3
CN(C(=O)CSc1nc2sc3c(c2c(=O)n1C)CCC3)C1CCS(=O)(=O)C1 (stereo not drawn) | 6 | 0 | 3825 | 3
Cc1cc(Cl)c(S(=O)(=O)N2CCN(c3ccc(F)cc3)CC2)cc1OCC(=O)NC1CCCCC1 | -4 | -1 | 16526* | -3
C=CCOc1c(OC)cc(Cl)cc1C1NC(=O)NC(C)=C1C(C)=O (stereo not drawn) | 1 | 0 | 4439 | -29
COc1cccc(/C=C/c2ccccn2)c1O | -18 | -21 | 24116* | -84
NC(CCc1ccccc1)c1csc(Nc2cnccn2)n1 (stereo not drawn) | -4 | 0 | 3643 | -12
CC(C)Oc1cccc(C(=O)NC(=S)Nc2ccc(Cl)c(C(=O)O)c2)c1 | -2 | -1 | 23433* | 1
COc1cc(CN2CCC(C(=O)N3CCN(c4ccccc4F)CC3)CC2)ccc1O | -2 | 0 | 23648* | 2
CN(C)S(=O)(=O)Nc1ccc(C(=O)O)cc1 | -1 | 2 | 21783* | 3
COCCCNC(=O)CSc1nc2cc(S(=O)(=O)N3CCCCC3)ccc2o1 | -1 | 2 | 4523 | -5
COc1cc(CNCCN(C)C)c(Br)cc1OC1CCCC1 | -8 | -2 | 4878 | -7
c1ccc2sc(SCSc3nc4ccccc4s3)nc2c1 | 3 | 0 | 3347 | -3
Cc1cc(C)cc(OCC(=O)Nc2cccc(C(=O)O)c2)c1 | 0 | ? | 17933* | -9
SMILES | Anthrax LF prot | BoNT A protease | Autofluor counter | BoNT F protease
COc1ccc(CC(=O)OCC(=O)Nc2ccc(N3CCOCC3)cc2)cc1 | -21 | 0 | 4903 | -21
CCOc1cccc(-c2nn3c(-c4ccco4)nnc3s2)c1 | 0 | 0 | 23209* | 2
COC(=O)c1sc(NC(=O)c2oc3ccccc3c2C)nc1C | -5 | 0 | 2993 | -3
CC1=C(C(=O)N2CCOCC2)CC(CC(=O)NC2CCCC2)C(=O)N1Cc1ccc(F)cc1 (stereo not drawn) | 4 | 0 | 3430 | -3
CCN(CC)c1ccc(C2=NNC(=O)CC2C)cc1[N+](=O)[O-] (stereo not drawn) | -2 | -1 | 11119 | -1
O=c1[nH]c(=O)n(Cc2ccco2)c2c1C(C(F)(F)F)(C(F)(F)F)N=C(C1CCCCC1)N2 | -15 | 2 | 20476* | 2
COc1ccc(Br)c(C(=O)OCC(=O)NC2CCCCCCC2)c1 | -6 | 0 | 4058 | -6
CC1CN(C2=NC(=O)/C(=C3/C(=O)N(Cc4ccc(F)cc4)c4ccccc43)S2)CC(C)O1 (stereo not drawn) | 32* | ? | 4079 | ?
COCc1nnc(NS(=O)(=O)c2c(C)cc(C)cc2C)s1 | 0 | 0 | 23383* | 0
